Screening data deposited in PubChem BioAssay by several laboratories.
In the library only some 4% were active in any assay of this set; here they are far more common.
HIF-2a block – inhibitors of HIF-2a. inhibition, % at 18.8 µM. 786-0 RCC cells HIF-2a reporter, luciferase luminescence, overnight. 360,000 compounds, 0.72% hits. AID 624352;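 active = inhibition of the luminescence signal of 40% or more relative to plate controls, in a single-dose primary screen at 18.75 µM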
TWEAK Fn14 block – blocks TWEAK-Fn14 interaction in a reporter cell assay. TWEAK-stimulated Fn14 reporter cells, luciferase luminescence, 8 h. inhibition, % at 10 µM. 360,000 compounds, 2% hits; in the data active = inhibition above about 50%
EBV LMP1 NFkB – Epstein-Barr LMP1 NF-kappaB reporter inhibition; LMP1-induced NF-kappaB luciferase reporter cells, luminescence; inhibition, % at 12.5 µM; 350,000 compounds, 0.69% hits; AID 504558; in the data active = inhibition above about 41%
TROY NFkB inh – TROY signaling inhibition; 360,000 compounds, 0.98% hits; AID 1347056; inhibition, % at 10 µM; Q293 LMP1-TROYcd NF-kB luciferase reporter, 4 h;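 active = compounds whose plate-normalised and pattern-corrected inhibition of the luciferase reporter signal at the single screening dose is 50% or more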
MITF TRPM1 inh – inhibitors of MITF-driven TRPM1 promoter in melanoma cells | SK-MEL-5 TRPM1 promoter luciferase, 24 h | AID 488899 | inhibition, % at 12.5 µM | 330,000 compounds, 0.83% hits;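 active = mean inhibition across replicates of 60% or more, whatever share of single replicates reaches that level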
Peg3 prom inh – Peg3 promoter activity inhibition | inhibition, % at 20 µM | 360,000 compounds, 1.7% hits | HeLa PEG-Prom luciferase reporter, luminescence, overnight | AID 588405;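 active = inhibition of at least 50% at 20 µM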
Hits are given with their value; - = inactive; . = not tested or not shown.

SMILES | HIF-2a block | TWEAK Fn14 block | EBV LMP1 NFkB | TROY NFkB inh | MITF TRPM1 inh | Peg3 prom inh
COc1ccc(-c2nnc(Sc3nc4ccccc4o3)c3ccccc23)cc1 | - | 74 | - | - | - | -
O=C(Nc1ncnc2c1C(c1ccccc1)c1c(ccc3ccccc13)O2)c1ccccc1 (stereo not given) | - | 54 | - | - | - | -
NC(c1cccc(F)c1)c1nc(-c2ccc(Cl)cc2)cs1 (stereo not given) | - | - | . | - | . | -
CCOc1cc(-c2c(C#N)c(N)nc3c2CCc2ccccc2-3)ccc1O | - | 75 | - | - | - | -
COc1ccccc1N1CCN(C(=O)Nc2cccc(C)c2)CC1 | - | - | - | - | - | -
Cc1cn(CC(=O)NCCc2c[nH]c3ccccc23)c(=O)[nH]c1=O | - | - | - | - | - | -
COc1ncnc2c1ncn2CCCN(C)CCc1ccccn1 | - | - | - | - | . | -
O=c1ccc2ccccc2c2ccccc12 | 95 | 94 | . | 52 | . | 103
CCOc1ccc(-n2c(=O)c3sccc3n(CC(=O)NCC3CCCO3)c2=O)cc1 (stereo not given) | - | - | - | - | - | -
O=[N+]([O-])c1cc(Cl)c(O)c2ncccc12 | - | - | - | - | - | 57
O=C(O)c1cc(NC(=O)c2ccc(Cl)c([N+](=O)[O-])c2)cc(C(=O)O)c1 | - | - | - | - | - | -
CCO/N=C(\N)c1[nH]ncc1Br | - | - | - | - | - | -
CCCCC(=O)Nc1ccc(C(N)=O)cc1 | - | - | - | - | - | -
Cn1c(-c2ccccc2F)cc2onc(-c3ccccc3)c2c1=O | - | 72.6 | - | 66.4 | - | -
O=C(c1cc(=O)c2ccccc2o1)N1CCCc2ccccc21 | - | 52 | - | - | - | -
CC(=O)N1N=C(c2ccc(Cl)cc2)CC1c1ccc([N+](=O)[O-])cc1 (stereo not given) | - | 79.8 | - | - | - | -
CC(C)C(=O)Nc1nnc(S(=O)(=O)N(C)c2ccc(Cl)cc2)s1 | - | 71.9 | - | - | - | -
S=C(NCCCN1CCN(CCCNC(=S)NC2CCCCC2)CC1)NC1CCCCC1 | - | - | - | - | - | -
COCc1c(C(=O)N/N=C/c2cccc3ccccc23)nnn1-c1nonc1N | - | - | - | - | - | -
COc1ccc(OC)c(/C=C/C(=O)N(C)CC(=O)Nc2ccc(N3CCOCC3)cc2)c1 | - | - | - | - | - | -
CSc1ccc(CN2CCC(C)(Oc3ccc(-n4ccnc4)cc3)C2)cc1 (stereo not given) | - | - | . | - | . | -
O=C(N/N=C/c1ccc([N+](=O)[O-])cc1)c1cc(-c2ccc3c(c2)OCO3)n[nH]1 | - | - | - | - | - | -
O=Cc1nccc2ccccc12 | - | - | - | - | - | -
COc1ccc(OC)c(-c2cc(C3CCN(c4cc(Cl)nc(N)n4)CC3)[nH]n2)c1 | - | 66.9 | - | 53.2 | - | -
CC(C)c1ccccc1NC(=O)COC(=O)c1c2c(nc3ccccc13)CCN(Cc1ccccc1)C2 | - | - | - | - | - | 57
SMILES | HIF-2a block | TWEAK Fn14 block | EBV LMP1 NFkB | TROY NFkB inh | MITF TRPM1 inh | Peg3 prom inh
CC(=O)Nc1ccc(S(=O)(=O)N2CCN(c3cc4c(cc3[N+](=O)[O-])n(C)c(=O)n4C)CC2)cc1 | - | - | - | - | - | -
COc1ccc(OC)c(CNc2ncc(-c3cccc([N+](=O)[O-])c3)n2C)c1 | - | - | - | - | - | -
CCCCN(C(=O)C(C)Oc1ccc(Br)cc1)c1c(N)n(CC(C)C)c(=O)[nH]c1=O (stereo not given) | - | - | - | - | - | -
Cc1ccc2cc(CN(CC(C)C)S(=O)(=O)c3cccc4nonc34)c(=O)[nH]c2c1 | - | - | - | - | - | -
Cc1cccc(S(=O)(=O)N2CCCc3ccccc32)c1 | - | - | 48.0 | - | - | -
Cc1c(NC(=O)c2cc3ccccc3o2)cccc1-n1cnnn1 | - | - | - | - | . | -
COc1cc2c(cc1OC)C(=O)CCC2 | - | - | - | - | - | -
Cc1ccc(/C=C2\SC(=S)N(CCCC(=O)Nc3nccs3)C2=O)cc1 | 48 | - | - | - | - | -
CCN(Cc1ccccc1)c1ccc(/C=C(\C#N)c2ccccn2)cc1 | - | - | - | - | - | -
Cc1ccc2nc(-c3cccc(Br)c3)c(Cc3ccccc3)n2c1 | - | - | . | - | . | -
O=C(CSc1nnc(NC(=O)C2CC(=O)N(c3ccc(F)cc3)C2)s1)NCc1ccco1 (stereo not given) | - | - | - | - | - | -
Cc1ccc(-c2nn(-c3ccccc3)cc2C=C2C(=O)CC(C)(C)CC2=O)cc1 | - | - | - | - | - | -
Cc1ccc(-n2c(=O)c3c(c4cc(C)ccc4n3C)n(CC(=O)NCC3CCCO3)c2=O)cc1 (stereo not given) | - | - | 49 | - | . | -
OC1(c2ccccc2)CC(c2ccccc2)c2ccccc2O1 (stereo not given) | - | - | - | 50 | - | -
Cc1ccc2cc(CN(Cc3ccco3)S(=O)(=O)c3c(C)ccc4nsnc34)c(=O)[nH]c2c1 | - | - | - | - | - | -
CC(C)C(=O)Nc1cccc(-c2nc3ccccc3o2)c1 | - | - | - | - | - | -
CC(C)c1ccc(CNNC(=O)c2ccccc2)cc1 | - | - | - | - | - | -
O=C1Nc2ccc(Br)cc2C12NNc1ccccc1O2 (stereo not given) | - | - | - | - | - | 67
Nc1nc(N)c2cc(Sc3cccc(C(F)(F)F)c3)ccc2n1 | - | - | - | - | . | 107
COc1ccc(Cn2c(-c3ccc(C)cc3)c[n+]3ccccc23)cc1 | - | - | - | - | 77.7 | -
O=C(Nc1ccc(N2CCOCC2)cc1)c1cc(-c2ccncc2)nc2ccccc12 | - | - | - | - | - | -
CN(C)CCNC(=O)c1ccc(COc2ccc(Cl)cc2Cl)cc1 | - | - | - | - | - | 54
COc1ccc(-c2csc(NC(=O)c3ccc(OCC(=O)N4CCOCC4)c(OC)c3)n2)cc1OC | - | 81 | - | 71 | - | 92
CC(C)C(=O)Nc1nnc(-c2ccccc2)o1 | - | - | - | - | - | -
Cc1cc(C(=O)COC(=O)c2cccn2C)c(C)n1Cc1ccco1 | - | 74 | - | 76 | - | -
ON=C1c2ccccc2-c2cc(Br)ccc21 | - | 71 | - | - | - | -
COc1ccc2c(c1)N(C)/C(=C/c1cccc[n+]1C)S2 | - | - | - | - | - | 63.7
CCN(CCNC(=O)c1cccc(N2CCCC2=O)c1)c1ccccc1 | - | 52 | - | 70 | - | -
